For six compounds, outcome and AC50 results are on record in PubChem BioAssay (EPA / NIEHS).

Results filed as inconclusive are left out. Activity calls are given as the source filed them. Rule for the calls, unless noted: active = hit-call score of the fitted dose curve at least 0.9, where 1 is the maximum; inconclusive = response in the unintended direction; inactive = score below 0.9.

The target in test [1] is Retinoic acid receptor alpha (Homo sapiens) (UniProt P10276). Nature of the test: ATG_DR5_RAR_CIS: Attagene CIS-FACTORIAL HepG2 Assay for human Retinoic Acid Receptor Alpha (RARE), DR5 submotif (AID 2282934; active = hit-call score of the fitted dose curve at least 0.9, where 1 is the maximum; inactive = score below 0.9). The note with it: HepG2 Attagene cis-factorial RARE DR5 reporter, mRNA; actives raise or lower the signal. Summed up: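 Transfected HepG2 reporter cells are exposed to chemicals for 24 h. Then RNA is extracted and the DR5 element reporter transcript is measured by RT-PCR and capillary electrophoresis, with bidirectional curve fitting relative to DMSO.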
Chain of Retinoic acid receptor alpha (Homo sapiens) (P10276 whole entry, looked up): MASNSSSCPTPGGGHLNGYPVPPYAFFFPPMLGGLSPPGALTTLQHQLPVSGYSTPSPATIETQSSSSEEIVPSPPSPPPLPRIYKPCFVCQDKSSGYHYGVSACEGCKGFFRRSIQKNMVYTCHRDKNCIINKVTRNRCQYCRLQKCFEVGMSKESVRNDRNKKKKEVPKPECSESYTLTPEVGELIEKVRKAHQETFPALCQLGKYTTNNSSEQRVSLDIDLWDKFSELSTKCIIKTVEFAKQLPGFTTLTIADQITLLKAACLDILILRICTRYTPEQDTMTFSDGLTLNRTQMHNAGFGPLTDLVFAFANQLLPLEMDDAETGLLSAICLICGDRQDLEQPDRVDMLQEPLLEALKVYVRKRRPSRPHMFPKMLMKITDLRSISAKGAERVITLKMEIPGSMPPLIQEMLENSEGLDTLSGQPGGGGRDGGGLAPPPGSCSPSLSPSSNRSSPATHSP

The target of test [2] is Nuclear receptor subfamily 1 group I member 3 (Homo sapiens) (UniProt Q14994). The test can be described thus: ATG_CAR_TRANS: Attagene TRANS-FACTORIAL HepG2 Assay for human Constitutive Androstane Receptor (CAR) (AID 2282969).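 Note: activators raise reporter mRNA above DMSO so AC50 marks induction.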 The following applies: HepG2 Attagene TRANS-FACTORIAL CAR reporter. The method in brief:
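Steps: transient transfection of HepG2 with multiple GAL4-UAS reporter units; 24 h compound incubation; RNA isolation, RT-PCR, 6-FAM primer extension, HpaI digest; capillary electrophoresis. Gain-of-signal relative to DMSO negative control.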

Test [3] deals with Nuclear receptor subfamily 4 group A member 2 (Homo sapiens) (UniProt P43354). The test can be described thus: ATG_NURR1_TRANS: Attagene TRANS-FACTORIAL HepG2 Assay for human Nuclear Receptor Related Protein 1 (NURR1) (AID 2282985). The note with it: HepG2 Attagene TRANS reporter, mRNA readout. Summed up: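 Chimeric NR-Gal4 proteins were expressed in human HepG2 cells bearing GAL4-UAS reporter units, and induced reporter mRNA was quantified 24 h post-dosing by RT-PCR and capillary electrophoresis.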
Chain of Nuclear receptor subfamily 4 group A member 2 (Homo sapiens) (P43354 whole entry, looked up, the tested form may be a part): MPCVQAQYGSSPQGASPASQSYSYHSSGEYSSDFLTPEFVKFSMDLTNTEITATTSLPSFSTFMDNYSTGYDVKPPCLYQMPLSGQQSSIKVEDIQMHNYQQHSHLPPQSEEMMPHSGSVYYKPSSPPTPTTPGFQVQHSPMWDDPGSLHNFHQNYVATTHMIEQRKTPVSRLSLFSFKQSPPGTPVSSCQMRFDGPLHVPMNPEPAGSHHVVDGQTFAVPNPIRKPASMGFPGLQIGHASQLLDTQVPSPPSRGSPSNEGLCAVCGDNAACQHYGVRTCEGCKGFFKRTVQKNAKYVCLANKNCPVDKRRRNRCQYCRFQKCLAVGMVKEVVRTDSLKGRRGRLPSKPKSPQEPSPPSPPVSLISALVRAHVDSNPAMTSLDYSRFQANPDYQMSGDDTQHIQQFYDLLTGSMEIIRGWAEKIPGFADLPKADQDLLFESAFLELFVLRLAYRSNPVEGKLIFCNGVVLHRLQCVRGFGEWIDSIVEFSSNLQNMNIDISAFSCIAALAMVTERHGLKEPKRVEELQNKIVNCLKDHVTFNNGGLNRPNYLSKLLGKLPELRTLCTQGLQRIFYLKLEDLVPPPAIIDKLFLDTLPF

The target of test [4] is Nuclear receptor subfamily 1 group I member 2 (Homo sapiens) (UniProt O75469). The test can be described thus: ATG_PXR_TRANS: Attagene TRANS-FACTORIAL HepG2 Assay for human Pregnane X Receptor (PXR) (AID 2283008). The method in brief:
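Transient HepG2 transfectants carrying multiplexed reporter transcription units; PXR activity read through a Gal4 chimera. 24 h exposure. RT-PCR/CE fluorescence; upward curve fit referenced to DMSO.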

Test [5] deals with human Vitamin D Receptor (VDR), VDR (gene 7421) (UniProt P11473). The test can be described thus: ATG_VDR_TRANS: Attagene TRANS-FACTORIAL HepG2 Assay for human Vitamin D Receptor (VDR) (AID 2283022). The method in brief: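 Steps: transfect HepG2 with GAL4-UAS-driven reporter constructs; dose compounds 24 h; isolate RNA, reverse-transcribe, PCR-amplify with 6-FAM-labelled primer extension and HpaI digestion; quantify fragments by capillary electrophoresis relative to DMSO.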
Chain of human Vitamin D Receptor (VDR), VDR (gene 7421) (P11473 whole entry, looked up, the tested form may be a part): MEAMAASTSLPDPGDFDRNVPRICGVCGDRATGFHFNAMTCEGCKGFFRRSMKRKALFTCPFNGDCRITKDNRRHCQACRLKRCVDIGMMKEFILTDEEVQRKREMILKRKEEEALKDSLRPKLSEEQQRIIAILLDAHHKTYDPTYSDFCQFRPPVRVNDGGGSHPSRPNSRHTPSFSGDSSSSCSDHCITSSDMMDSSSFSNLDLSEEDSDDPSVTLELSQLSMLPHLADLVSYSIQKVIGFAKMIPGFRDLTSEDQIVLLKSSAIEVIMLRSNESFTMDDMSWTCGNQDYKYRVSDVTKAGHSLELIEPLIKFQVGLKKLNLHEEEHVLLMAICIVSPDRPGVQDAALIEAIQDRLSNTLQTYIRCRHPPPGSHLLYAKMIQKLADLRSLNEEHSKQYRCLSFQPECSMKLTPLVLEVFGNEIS

A short description of test [6]: TOX21_p53_BLA_p2_viability: Viability Assessment in the Tox21 HCT-116 p53 Agonism Beta-lactamase Assay, Phase 2 (AID 2283591).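 Note: compound exposure lasted 16 h at 37 °C; actives lower the ATP signal meaning cytotoxicity.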 The method in brief:
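HCT-116 p53-bla cells (4000/well) rested 5 h at 37C, then received compounds in DMSO (217-fold dilution) for 16 h at 37C, 5% CO2. After the CCF4 read, CellTiter-Glo was added; ATP luminescence was read after 30 min at room temperature.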

Test [7] in a line: TOX21_p53_BLA_p3_viability: Viability Assessment in the Tox21 HCT-116 p53 Agonism Beta-lactamase Assay, Phase 3 (AID 2283593).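 Note: cells exposed to compound for 16 h before reading.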 The method in brief: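 HCT-116 cells (4000/well) rested 5 h at 37C, then got DMSO compounds by pin tool (217-fold dilution) for 16 h at 37C, 5% CO2. After the bla read, CellTiter-Glo was added and luminescence read at 30 min, room temperature.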
Test [8] deals with Cellular tumor antigen p53 (Homo sapiens) (UniProt P04637). The test can be described thus: TOX21_p53_BLA_p3_ratio: Tox21 HCT-116 p53 Agonism Beta-lactamase Assay, Ratio, Phase 3 (AID 2283596). Summed up: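 Cells were seeded at 4000/well, rested 5 h at 37C, then dosed with DMSO compound solutions (217-fold dilution) for 16 h. CCF4-AM substrate was loaded for 2 h at room temperature, and the 460/530 nm emission ratio was fitted for gain of signal versus DMSO.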
Chain of Cellular tumor antigen p53 (Homo sapiens) (P04637 whole entry, looked up): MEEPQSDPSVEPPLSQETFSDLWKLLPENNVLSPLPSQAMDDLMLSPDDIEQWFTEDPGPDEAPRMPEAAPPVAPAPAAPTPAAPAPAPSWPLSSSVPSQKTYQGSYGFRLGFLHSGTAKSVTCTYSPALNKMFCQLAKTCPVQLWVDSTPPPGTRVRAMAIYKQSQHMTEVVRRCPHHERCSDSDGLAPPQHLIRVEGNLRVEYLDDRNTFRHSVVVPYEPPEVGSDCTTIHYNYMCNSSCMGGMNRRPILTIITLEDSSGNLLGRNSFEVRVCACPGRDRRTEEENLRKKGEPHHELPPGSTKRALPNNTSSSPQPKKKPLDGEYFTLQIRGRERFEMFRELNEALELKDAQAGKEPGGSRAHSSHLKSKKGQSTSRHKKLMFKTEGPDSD

Test [9] can be described thus: CCTE_Harrill_HTTr_Viability_MCF7: CCTE's 6-hour Cell Viability Assessment for the High-Throughput Transcriptomics (HTTr) Platform, in MCF-7 cells cultured in DMEM + 10% fetal bovine serum, Harrill Lab (AID 2284010; active = hit-call score of the fitted dose curve at least 0.9, where 1 is the maximum; inactive = score below 0.9). The method in brief:
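Eight-point concentration series, six-hour exposure. Propidium iodide exclusion imaged to assess membrane integrity as a cytotoxicity readout; bidirectional fitting was done with DMSO as negative control and activity baseline.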

The target of test [10] is Bile acid receptor (Homo sapiens) (UniProt Q96RI1). The test can be described thus: ATG_IR1_CIS: Attagene CIS-FACTORIAL HepG2 Assay for human Nuclear Receptor Subfamily 1 Group H Member 4 (NR1H4), IR1 submotif (AID 2282946; active = hit-call score of the fitted dose curve at least 0.9, where 1 is the maximum; inactive = score below 0.9). The following applies: IR1 reporter transcription, actives raise or lower the signal. Summed up: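 Readout: reporter transcript levels by RT-PCR with fluorescent capillary electrophoresis, from HepG2 cells transiently transfected with multiplexed cis-regulated reporters and dosed 24 h. Gain- or loss-of-signal fitted versus DMSO negative control.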

The target of test [11] is human Peroxisome Proliferator-activated Receptor delta (PPARd), PPARD (gene 5467) (UniProt Q03181). Nature of the test: ATG_PPARd_TRANS: Attagene TRANS-FACTORIAL HepG2 Assay for human Peroxisome Proliferator-activated Receptor delta (PPARd) (AID 2283002). Summed up:
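Measured quantity: GAL4-UAS reporter transcript induction in HepG2 after 24 h chemical dosing, with NR-Gal4 chimeras supplied by transient transfection. Detection by RT-PCR and capillary electrophoresis; upward fit against DMSO.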

Test [12] has as its target human RAR-related Orphan Receptor beta (RORb), RORB (gene 6096) (UniProt Q92753). The test can be described thus: ATG_RORb_TRANS: Attagene TRANS-FACTORIAL HepG2 Assay for human RAR-related Orphan Receptor beta (RORb) (AID 2283010). The method in brief:
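Multiplexed transcription-factor reporter assay: HepG2 cells transiently carrying NR-Gal4/GAL4-UAS constructs, 24 h treatment, mRNA quantified by RT-PCR plus capillary electrophoresis fluorescence; activity scored as induction over DMSO.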

Test [13] deals with human RAR-related Orphan Receptor gamma (RORg), RORC (gene 6097) (UniProt P51449). The test can be described thus: ATG_RORg_TRANS: Attagene TRANS-FACTORIAL HepG2 Assay for human RAR-related Orphan Receptor gamma (RORg) (AID 2283011). The method in brief: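 First, HepG2 liver cells were transfected with GAL4-UAS-driven reporter constructs and the RORg-Gal4 fusion. Next, they were treated with chemical for 24 h. Finally, reporter mRNA was quantified by RT-PCR and capillary electrophoresis, with upward activity fitted against DMSO.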

The nature of test [14]: ATG_XTT_Cytotoxicity: Cytotoxicity Assessment in the Attagene TRANS-FACTORIAL HepG2 Assay (AID 2283584). Summed up:
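Cells: human HepG2, transiently transfected with MRTU reporter constructs. Exposure 24 h. Readout: XTT, cell number. Baseline/neg ctrl DMSO; loss-of-signal scored.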

Test [15] is described as follows: TOX21_p53_BLA_p4_viability: Viability Assessment in the Tox21 HCT-116 p53 Agonism Beta-lactamase Assay, Phase 4 (AID 2283597).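 Note: hits lower the luminescence signal meaning cytotoxicity.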 Summed up:
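Readout: ATP luminescence (CellTiter-Glo), measured 30 min after reagent addition at RT. The reagent followed a 2 h CCF4-AM incubation, and the cells had been exposed to compound for 16 h at 37C.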

The target in test [16] is Oxysterols receptor LXR-alpha (Homo sapiens) (UniProt Q13133). Nature of the test: ATG_LXRa_TRANS: Attagene TRANS-FACTORIAL HepG2 Assay for human Liver X Receptor alpha (LXRa) (AID 2282980). The following applies: HepG2 Attagene TRANS reporter, LXRa transactivation. Summed up:
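Transfect HepG2 with GAL4-UAS multiplex reporter constructs (TRANS format, chimeric receptor-GAL4); treat 24 h; extract RNA, reverse-transcribe, PCR-amplify, FAM-label, HpaI-digest; resolve fragments by capillary electrophoresis. Upward response vs DMSO.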

Test [17] has as its target Hepatocyte nuclear factor 4-alpha (Homo sapiens) (UniProt P41235). Nature of the test: ATG_HNF4a_TRANS: Attagene TRANS-FACTORIAL HepG2 Assay for human Hepatocyte Nuclear Factor 4 alpha (HNF4a) (AID 2282982). The following applies: HepG2 HNF4a transactivation reporter, mRNA readout. The method in brief: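 Using HepG2 liver cells transfected with GAL4-UAS reporter units, chemical-induced mRNA increases were assessed after 24 hours. Fluorescent RT-PCR fragments were separated by capillary electrophoresis and compared with DMSO negative controls.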

For test [18], the target named is human Peroxisome Proliferator-activated Receptor alpha (PPARa), PPARA (gene 5465) (UniProt Q07869). Nature of the test: ATG_PPARa_TRANS: Attagene TRANS-FACTORIAL HepG2 Assay for human Peroxisome Proliferator-activated Receptor alpha (PPARa) (AID 2283001). The method in brief: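 Exposure: 24 h, transiently transfected HepG2 cells. Endpoint: GAL4-UAS reporter mRNA, RT-PCR with capillary electrophoresis fluorescence. Baseline: DMSO; increases fitted.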

Test [19] can be described thus: ATG_GAL4_TRANS: Attagene TRANS-FACTORIAL HepG2 Assay for GAL4 (Internal Marker) (AID 2282976). The following applies: HepG2 Attagene TRANS GAL4 internal marker reporter. The method in brief: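 First, HepG2 cells were transfected with reporter units under GAL4-UAS control. Next, they were treated with chemical for 24 h. Finally, RNA was reverse-transcribed, PCR-amplified, FAM-labelled and resolved by capillary electrophoresis, with induction scored against DMSO.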

Test [20] concerns the target Oxysterols receptor LXR-beta (Homo sapiens) (UniProt P55055). Nature of the test: ATG_LXRb_TRANS: Attagene TRANS-FACTORIAL HepG2 Assay for human Liver X Receptor beta (LXRb) (AID 2282981). The following applies: HepG2 Attagene TRANS GAL4-LXRb reporter, mRNA. The method in brief: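 Liver-derived HepG2 cells transfected with Gal4-responsive reporters were dosed for 24 h. Activation was scored as rise in reporter mRNA, by RT-PCR and capillary electrophoresis, above DMSO baseline.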

Chain of Nuclear receptor subfamily 1 group I member 2 (Homo sapiens) (O75469 whole entry, looked up, the tested form may be a part): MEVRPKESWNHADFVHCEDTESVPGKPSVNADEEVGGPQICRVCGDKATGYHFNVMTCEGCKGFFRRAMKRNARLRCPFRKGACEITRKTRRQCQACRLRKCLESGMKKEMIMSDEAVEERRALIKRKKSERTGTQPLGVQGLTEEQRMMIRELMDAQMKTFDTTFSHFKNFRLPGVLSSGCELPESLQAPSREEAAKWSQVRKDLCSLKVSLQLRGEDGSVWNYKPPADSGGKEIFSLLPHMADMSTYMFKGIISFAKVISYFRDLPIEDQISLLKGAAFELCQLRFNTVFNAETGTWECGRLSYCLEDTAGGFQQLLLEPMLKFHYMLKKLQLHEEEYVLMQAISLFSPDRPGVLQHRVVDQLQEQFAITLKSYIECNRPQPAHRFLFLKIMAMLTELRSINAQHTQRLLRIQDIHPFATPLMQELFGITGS
Chain of Oxysterols receptor LXR-alpha (Homo sapiens) (Q13133 whole entry, looked up, the tested form may be a part): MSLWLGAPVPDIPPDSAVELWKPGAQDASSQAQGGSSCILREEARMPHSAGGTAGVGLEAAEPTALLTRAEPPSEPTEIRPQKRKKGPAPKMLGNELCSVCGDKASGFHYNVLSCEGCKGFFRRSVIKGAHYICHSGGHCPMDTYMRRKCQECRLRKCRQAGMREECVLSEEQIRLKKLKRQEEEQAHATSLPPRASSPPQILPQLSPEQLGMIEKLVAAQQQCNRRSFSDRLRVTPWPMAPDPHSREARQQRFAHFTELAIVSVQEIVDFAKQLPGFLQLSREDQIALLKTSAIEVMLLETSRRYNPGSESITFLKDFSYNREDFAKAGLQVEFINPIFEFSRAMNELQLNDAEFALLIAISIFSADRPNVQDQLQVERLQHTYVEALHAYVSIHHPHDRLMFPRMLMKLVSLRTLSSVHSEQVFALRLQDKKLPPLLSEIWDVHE
Chain of Hepatocyte nuclear factor 4-alpha (Homo sapiens) (P41235 whole entry, looked up, the tested form may be a part): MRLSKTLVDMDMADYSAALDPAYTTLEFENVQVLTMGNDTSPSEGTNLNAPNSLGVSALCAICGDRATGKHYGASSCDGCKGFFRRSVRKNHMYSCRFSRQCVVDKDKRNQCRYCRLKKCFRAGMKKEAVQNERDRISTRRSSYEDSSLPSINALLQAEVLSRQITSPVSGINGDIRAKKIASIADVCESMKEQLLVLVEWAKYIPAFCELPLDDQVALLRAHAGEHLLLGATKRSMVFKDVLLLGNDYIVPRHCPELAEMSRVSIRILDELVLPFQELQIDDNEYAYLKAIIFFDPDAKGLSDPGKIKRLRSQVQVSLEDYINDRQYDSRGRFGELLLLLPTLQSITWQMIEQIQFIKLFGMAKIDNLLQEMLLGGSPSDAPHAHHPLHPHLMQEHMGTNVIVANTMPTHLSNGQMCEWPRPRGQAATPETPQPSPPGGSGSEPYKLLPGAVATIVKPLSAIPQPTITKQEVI
Chain of Nuclear receptor subfamily 1 group I member 3 (Homo sapiens) (Q14994 whole entry, looked up, the tested form may be a part): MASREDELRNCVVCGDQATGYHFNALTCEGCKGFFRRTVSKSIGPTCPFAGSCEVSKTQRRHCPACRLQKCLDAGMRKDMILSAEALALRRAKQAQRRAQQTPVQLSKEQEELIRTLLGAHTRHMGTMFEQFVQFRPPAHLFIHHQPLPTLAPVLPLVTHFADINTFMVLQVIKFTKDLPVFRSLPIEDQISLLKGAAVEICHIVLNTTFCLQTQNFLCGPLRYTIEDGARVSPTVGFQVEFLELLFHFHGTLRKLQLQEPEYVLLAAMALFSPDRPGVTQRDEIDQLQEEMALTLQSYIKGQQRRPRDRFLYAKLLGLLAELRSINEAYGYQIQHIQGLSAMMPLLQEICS
Chain of human RAR-related Orphan Receptor beta (RORb), RORB (gene 6096) (Q92753 whole entry, looked up, the tested form may be a part): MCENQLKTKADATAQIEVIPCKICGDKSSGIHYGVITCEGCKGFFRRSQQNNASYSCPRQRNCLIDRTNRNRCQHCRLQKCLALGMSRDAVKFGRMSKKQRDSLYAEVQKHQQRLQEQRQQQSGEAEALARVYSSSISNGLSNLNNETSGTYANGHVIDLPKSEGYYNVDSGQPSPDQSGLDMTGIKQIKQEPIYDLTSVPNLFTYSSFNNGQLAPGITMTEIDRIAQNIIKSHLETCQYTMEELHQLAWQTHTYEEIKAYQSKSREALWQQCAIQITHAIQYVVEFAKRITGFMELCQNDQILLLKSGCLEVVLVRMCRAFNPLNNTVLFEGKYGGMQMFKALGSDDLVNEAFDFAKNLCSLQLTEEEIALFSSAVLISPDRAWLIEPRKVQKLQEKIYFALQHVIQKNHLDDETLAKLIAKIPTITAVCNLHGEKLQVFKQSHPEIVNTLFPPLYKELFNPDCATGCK
Chain of human Peroxisome Proliferator-activated Receptor delta (PPARd), PPARD (gene 5467) (Q03181 whole entry, looked up, the tested form may be a part): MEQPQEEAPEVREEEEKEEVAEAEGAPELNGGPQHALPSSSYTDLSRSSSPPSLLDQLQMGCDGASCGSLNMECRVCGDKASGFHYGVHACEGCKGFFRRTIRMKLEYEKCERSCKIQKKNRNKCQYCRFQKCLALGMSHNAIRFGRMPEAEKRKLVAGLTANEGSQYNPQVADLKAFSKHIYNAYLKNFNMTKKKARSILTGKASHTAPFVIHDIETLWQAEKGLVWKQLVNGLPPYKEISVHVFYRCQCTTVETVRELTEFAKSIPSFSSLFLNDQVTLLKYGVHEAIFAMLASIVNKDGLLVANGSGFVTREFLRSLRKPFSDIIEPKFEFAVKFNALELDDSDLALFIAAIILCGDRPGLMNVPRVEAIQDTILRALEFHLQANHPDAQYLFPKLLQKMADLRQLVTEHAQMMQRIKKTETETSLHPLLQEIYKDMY
Chain of Oxysterols receptor LXR-beta (Homo sapiens) (P55055 whole entry, looked up, the tested form may be a part): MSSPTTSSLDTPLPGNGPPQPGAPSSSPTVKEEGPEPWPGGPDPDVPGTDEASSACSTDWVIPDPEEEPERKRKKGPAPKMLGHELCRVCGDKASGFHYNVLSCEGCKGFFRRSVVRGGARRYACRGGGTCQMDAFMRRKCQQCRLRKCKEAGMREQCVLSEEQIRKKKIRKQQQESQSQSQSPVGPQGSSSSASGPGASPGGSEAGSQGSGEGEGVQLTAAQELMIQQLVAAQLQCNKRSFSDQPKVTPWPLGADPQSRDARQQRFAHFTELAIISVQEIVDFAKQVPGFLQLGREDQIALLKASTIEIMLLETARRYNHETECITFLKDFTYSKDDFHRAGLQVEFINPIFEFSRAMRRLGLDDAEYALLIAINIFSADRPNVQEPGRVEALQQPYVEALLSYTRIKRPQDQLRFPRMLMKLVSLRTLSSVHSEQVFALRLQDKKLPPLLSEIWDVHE

As to `CCc1cccc(C)c1N(C(=O)CCl)[C@@H](C)COC`, the result in test [1], in test [2], in test [3], in test [5], in test [6] and in test [7] was inactive. Further, the result in test [8] and in test [9] was inactive. Also, the AC50 in test [4] was 180 nM (active).

Regarding `O=C(NCNC(=O)NC1C(=O)NC(=O)N1CO)NC1C(=O)NC(=O)N1CO` (centres undefined), the outcome in [1], in test [10], in test [11], in test [4], in [12] and in [13] was inactive. Also, the compound was classed as inactive in test [14], in test [8] and in [15].

On to `CC(C)(O)C#N`, for which the compound was called inactive in [1], in test [10], in test [2], in test [16], in test [17] and in test [3]. Further, the compound was classed as inactive in test [18], in test [4], in test [5], in [14], in [6] and in [7]. The result in [8] and in test [9] was inactive.

Regarding `[CH3][Sn]([Cl])([Cl])[Cl]`, the compound was called inactive in test [1], in [2], in test [16], in test [12], in [13] and in [6]. Moreover, in [8], the result was inactive.

With `O=CNC(N1CCN(C(NC=O)C(Cl)(Cl)Cl)CC1)C(Cl)(Cl)Cl` (centres undefined), the result in [19], in test [16], in [20], in test [17], in test [3] and in [11] was inactive. The outcome in [5], in test [14], in [8], in test [15] and in [9] was inactive.

In the case of `CN(C)N`, the compound was classed as inactive in test [1], in test [19], in test [20], in test [17], in test [18] and in [5]. The compound was classed as inactive in test [7], in [15] and in test [9].

A word on the AC50: it is the midpoint of the concentration-response curve, whichever way the signal moves.
